Source: PubChem BioAssay (The Scripps Research Institute Molecular Screening Center)
FBW7 activator: activators of human E3 ligase FBW7; Q969H0; AlphaScreen FBW7–phospho-cyclin E peptide binding, activator screen; normalized activity (activation), % at 26.1 µM; 0.13% of 650,000 active; in the data active means normalized activity above about 1.9%;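 further: purified mutant Fbw7 with reduced substrate affinity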
TEAD-YAP inh: TEAD-YAP interaction inhibition; HEK-TIYL cells, TEAD-Gal4/YAP UAS-luciferase luminescence; inhibition, % at 9.12 µM; 1.4% of 640,000 active; AID 1259422; in the data active means inhibition above about 32%;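 further: 0% = median of test compound wells and 100% = reference inhibitor wells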
MITF primary: blocks human microphthalmia-associated transcription factor | AlphaScreen MITF homodimerization, bead proximity signal | O75030 | AID 1259374 | inhibition, % at 2.6 µM | 0.91% of 650,000 active; in the data active means inhibition above about 50%;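 further: 0% = vehicle wells with protein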
GPR151 ag: human GPR151 activation. activation, % at 11.2 µM. PathHunter beta-arrestin GPR151 cells, luminescence. Q8TDV0. 1% of 650,000 active; in the data active means activation above about 4.9%;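 further: 0% = median of compound wells and 100% = cells with positive control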
Target sequence (Q8TDV0 whole entry, looked up): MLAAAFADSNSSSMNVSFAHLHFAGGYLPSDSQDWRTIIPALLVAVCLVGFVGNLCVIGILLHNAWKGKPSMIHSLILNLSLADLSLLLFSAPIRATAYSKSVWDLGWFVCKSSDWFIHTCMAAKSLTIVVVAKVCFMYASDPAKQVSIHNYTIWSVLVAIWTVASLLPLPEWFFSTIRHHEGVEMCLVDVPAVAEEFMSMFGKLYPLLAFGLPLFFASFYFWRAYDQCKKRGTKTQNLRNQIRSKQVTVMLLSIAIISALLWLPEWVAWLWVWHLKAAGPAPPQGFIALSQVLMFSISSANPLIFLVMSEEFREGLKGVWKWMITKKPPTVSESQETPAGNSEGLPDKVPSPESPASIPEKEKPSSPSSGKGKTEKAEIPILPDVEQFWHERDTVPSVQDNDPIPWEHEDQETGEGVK
MITF inh conf: human MITF inhibition, confirmation; shares compounds with MITF primary; AlphaScreen MITF homodimerization, biotin/His-MITF beads; inhibition, % at 2.6 µM; 16% of 4,700 active; AID 1259372;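 active means inhibition above a cutoff derived from the DMSO control wells, cut at about 28% in these data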;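 further: 0% = MITF dimer wells with DMSO only; inhibitors lower the bead chemiluminescence by keeping MITF from dimerizing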
AlphaScreen DR: optically interferes with AlphaScreen signal in dose response; shares compounds with MITF primary; AlphaScreen optical interference counterscreen, cell-free; IC50, µM; 6% of 480 active; AID 1259373; call rule not given here
AS interf ctr: counter-screen: compounds optically interfering with AlphaScreen; shares compounds with MITF primary; LysRS AlphaScreen counterscreen, signal interference, triplicate; inhibition, % at 2.6 µM; 7.6% of 4,700 active;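 active means inhibition above a cutoff derived from the DMSO control wells, cut at about 30% in these data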
GPR151 confirm: confirmation of human GPR151 activators. AID 1508609. GPR151 PathHunter beta-arrestin cells, luminescence, 90 min; % of EA-reagent control over plate median. activation, % at 11.2 µM. 6,700 tested, under 10 active. shares compounds with GPR151 ag;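 active means mean percent activation across replicates above the confirmation screen cutoff of 4.91%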
GPR119 ag: activates human GPR119 in a GPR151 counter-screen | shares compounds with GPR151 ag | GPR119 PathHunter beta-arrestin cells, luminescence, 90 min; 0 = compound-well median, 100 = enzyme-acceptor control | activation, % at 11.2 µM | 0.3% of 6,700 active;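 active means mean percent activation in the counterscreen above 29.09%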;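 further: counterscreen on off-target GPR119 to flag nonselective hits from the GPR151 activator screen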
An asterisk follows results filed as active; . = not tested or not shown. Shown are actives, neighbours in structure and some others; about 3.5% of the full set was active somewhere.

SMILES	FBW7 activator	TEAD-YAP inh	MITF primary	GPR151 ag	MITF inh conf	AS interf ctr	GPR151 confirm	GPR119 ag	others
COC(=O)COc1ccc(-c2nc3ccccc3s2)cc1OC	0	2	-7	-2	.	.	.	.
OCCNCCOc1cccc2ccccc12	0	-2	51*	-2	0	21	.	.
CCOc1ccc(N2CC(C(=O)N3CCN(C(=O)C4CC(=O)N(c5ccc(OCC)cc5)C4)CC3)CC2=O)cc1 (stereo not drawn)	0	-24	-2	2	.	.	.	.
COc1ccc(OC)c(NC(=O)c2c(NCc3ccc(C)o3)sc3c2CCCC3)c1	0	4	3	3	.	.	.	.
COc1ccc(NC(=O)c2cnc(N3CCN(c4ncccn4)CC3)c3ccccc23)cc1OC	0	50*	63*	5.3*	-9	-4	0	30*
O=S(=O)(c1ccc(F)cc1)N1CCc2ccccc21	0	5	0	1	.	.	.	.
COc1ccc(CN2CCC(C(=O)NCc3ccc(C)cc3)CC2)cc1	0	-1	77*	2	-7	-5	.	.
COc1ccc(CN2CCN(S(C)(=O)=O)CC2)cc1OCc1ccccc1	0	-16	-7	1	.	.	.	.
COc1cc(CN2CCN(C3CCCCCC3)CC2)cc(OC)c1O	1	-8	58*	0	6	14	.	.
COc1ccccc1-c1cc(C(F)(F)F)nc(S(=O)(=O)CCCC(=O)Nc2ccc(F)c(Cl)c2)n1	0	-1	54*	1	-9	-2	.	.
CSc1ccccc1C(=O)NCc1ccc2c(c1)OCO2	0	-1	3	0	.	.	.	.
O=S(=O)(c1ccc2ccccc2c1)N1CCN(Cc2ccccc2)CC1	0	4	21	2	.	.	.	.
Cc1cc2c(cc3c(=O)n(CC(=O)N4C(C)CCCC4C)nc(C)n32)s1 (stereo not drawn)	0	-2	-2	1	.	.	.	.
COCCCNC(=O)NC(CCC(C)C)c1c(-n2cccc2)sc2c1CCN(C)C2 (stereo not drawn)	0	10	-2	8.2*	.	.	0	-5
NC(=O)COc1ncnc2scc(-c3ccc(Cl)cc3)c12	0	2	-7	1	.	.	.	.
C=CCN(CC=C)CCCOc1ccc(C)cc1OC	1	-2	55*	-2	11	7	.	.
Brc1ccc(CN2CCN(Cc3cccnc3)CC2)cc1	0	-4	84*	4	1	9	.	.
O=C(Cn1c(-c2cccnc2)nc2ccccc21)NCc1ccccc1Cl	0	-8	7	5.6*	.	.	0	2
COc1ccc(OC)c(CN2CCN(Cc3cccc(F)c3)CC2)c1	0	-3	75*	0	3	20	.	.
CCN1CCN(c2ncn(-c3ccc(Nc4nccc(-c5cc(N6CCOCC6)cc(C(F)(F)F)c5)n4)cc3)n2)CC1	0	-6	7	-1	.	.	.	.
O=C(CSc1nnc2ccc(-c3cccnc3)nn12)N1CCCC1	0	-9	-2	-1	.	.	.	.
Cc1ccc(C(=O)O)cc1NC(=O)Nc1ccc([N+](=O)[O-])cc1	0	10	5	2	.	.	.	.
Oc1c(Br)cc(CN2CCCCC2)c2cccnc12	-1	66*	92*	0	112*	101*	.	.
Cc1ccc(S(=O)(=O)N2CCCCC2CC(=O)Nc2nccs2)cc1 (stereo not drawn)	0	4	-7	4	.	.	.	.
Cc1cc(C)n2nc(C(=O)N/N=C/c3cc(Cl)cc([N+](=O)[O-])c3O)nc2n1	-1	1	9	-1	.	.	.	.
SMILES	FBW7 activator	TEAD-YAP inh	MITF primary	GPR151 ag	MITF inh conf	AS interf ctr	GPR151 confirm	GPR119 ag	others
Cc1cc2nc(-c3ccc(N)cc3O)oc2cc1C	0	31	7	0	.	.	.	.
c1nc2n(n1)C1(CCCCC1)C1=C(CCCC1)N2	0	6	8	1	.	.	.	.
Oc1ccc(/C=N/Nc2nc3ccccc3[nH]2)c(O)c1O	-1	-17	40	-1	.	.	.	.
Cc1nonc1OCCNCCNc1ccccc1[N+](=O)[O-]	0	1	1	5.6*	.	.	0	5
O=C(N/N=C\c1ccc(F)cc1)c1ccccn1	0	-8	8	-4	.	.	.	.
COc1ccc(N2CCN(Cc3cccc(OC)c3OC)CC2)cc1	0	-8	31	0	.	.	.	.
Cc1ccc(-n2c(=O)c3oc4ccccc4c3n(CC(N)=O)c2=O)cc1	0	-4	54*	5.5*	11	12	0	-5
O=C(Nc1ccc(Oc2ccccc2)cc1)c1ccc2c(=O)n(-c3cccc(C(F)(F)F)c3)c(=S)[nH]c2c1	0	-1	-6	0	.	.	.	.
CCN1CCN(CCOc2ccc(C)cc2OC)CC1	0	4	76*	5.8*	15	19	0	-2
O=C1N[C@@H](COCc2ccccc2)C(=O)N2CCN(C(=O)NCc3ccccc3)C[C@H]12	0	6	75*	7.7*	72*	-3	0	11	AlphaScreen DR=>6.5
CC1CN(CCCOc2cc(Cl)ccc2Cl)CC(C)O1 (stereo not drawn)	0	2	67*	8.0*	2	15	0	-9
COc1ccc(C(=O)N(C)c2ccccc2)cc1S(=O)(=O)N1CCCC1	0	-5	4	5.2*	.	.	0	0
COCCOC(=O)C1=C(C)NC2=C(C(=O)CC(C)(C)C2)C1c1cc2c(cc1[N+](=O)[O-])OCO2 (stereo not drawn)	0	-3	20	-1	.	.	.	.
O=C(Nn1c(-c2ccccc2F)nc2ccccc2c1=O)C1CCCCC1	0	4	-10	1	.	.	.	.
CCOC(=O)c1c(NC(=O)Cn2nc([N+](=O)[O-])c(Br)c2C)sc2c1CCC(C)C2 (stereo not drawn)	0	7	-6	2	.	.	.	.
CN(CC(=O)NN)S(=O)(=O)c1ccc(Cl)cc1	0	-9	5	6.3*	.	.	1	10
O=C(c1ccncc1)N1CCN(Cc2ccc(Br)cc2)CC1	0	2	77*	10*	6	22	1	16
COC(=O)N(C)c1nc2ccccc2s1	0	-20	72*	5.1*	-2	-7	0	-10
Cc1ccc(OCCOCCN2CCCCC2)c([N+](=O)[O-])c1	0	4	77*	7.6*	12	14	-1	-12
Cc1ccc(-c2cc(C(=O)Nc3ccccc3Br)c3ccccc3n2)cc1	0	-14	56*	0	8	11	.	.
O=C(O)C(=O)/C(=C\c1ccccc1)c1ccc2ccccc2n1	0	-22	21	-2	.	.	.	.
